Data taken from paper PMC7862700, “An all-to-all approach to the identification of sequence-specific readers for epigenetic DNA modifications on cytosine”.

Experiments:
Assay in all cases: DAPPL (digital affinity profiling via proximity ligation, sequencing); 10 mM Tris-HCl pH 7.5, 50 mM NaCl, 1 mM DTT, 4% glycerol, room temperature, 30 min; GST-TFs on glutathione beads, 16-mer random dsDNA library, 0.1% formaldehyde crosslink after washing; high values mean tight binding
Settings in all cases: protein: recombinant; tags: N-terminal GST; dsDNA, one strand shown
ERF = target: T1, ERF (Homo sapiens, UniProt P50548 1-548)
T1 sequence: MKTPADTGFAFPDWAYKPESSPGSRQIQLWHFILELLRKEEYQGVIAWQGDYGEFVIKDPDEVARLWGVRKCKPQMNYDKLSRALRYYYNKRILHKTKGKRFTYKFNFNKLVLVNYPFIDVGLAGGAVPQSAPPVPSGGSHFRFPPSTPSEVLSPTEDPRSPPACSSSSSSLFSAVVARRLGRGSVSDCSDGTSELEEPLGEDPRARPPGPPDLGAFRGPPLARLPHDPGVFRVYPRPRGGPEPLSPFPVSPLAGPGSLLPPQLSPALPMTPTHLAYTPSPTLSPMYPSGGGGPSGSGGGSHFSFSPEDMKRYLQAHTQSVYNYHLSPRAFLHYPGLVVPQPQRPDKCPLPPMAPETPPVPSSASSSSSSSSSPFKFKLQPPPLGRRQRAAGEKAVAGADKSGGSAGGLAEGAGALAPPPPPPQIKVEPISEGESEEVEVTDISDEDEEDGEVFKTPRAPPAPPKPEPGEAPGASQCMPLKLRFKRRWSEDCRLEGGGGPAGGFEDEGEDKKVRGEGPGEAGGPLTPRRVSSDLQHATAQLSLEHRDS
How it was run: (§1)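 Binding signal is defined as a hexamer's read frequency for one factor over its frequency for the tag-only sample. To obtain reads, GST-fused human transcription factors were expressed in yeast, captured on glutathione beads, barcoded with DNA and pooled with that sample. Pools met 200 nmole of a 16-mer random double-stranded DNA library in Tris/NaCl/DTT/glycerol buffer for 30 min at room temperature before washing, 0.1% formaldehyde crosslinking, proximity ligation (BsaI/T4 ligase, 1 h, 37 °C), PCR and Illumina NextSeq500 sequencing.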

ETV3L = target: T2, ETV3L (Homo sapiens, UniProt Q6ZN32 1-361)
T2 sequence: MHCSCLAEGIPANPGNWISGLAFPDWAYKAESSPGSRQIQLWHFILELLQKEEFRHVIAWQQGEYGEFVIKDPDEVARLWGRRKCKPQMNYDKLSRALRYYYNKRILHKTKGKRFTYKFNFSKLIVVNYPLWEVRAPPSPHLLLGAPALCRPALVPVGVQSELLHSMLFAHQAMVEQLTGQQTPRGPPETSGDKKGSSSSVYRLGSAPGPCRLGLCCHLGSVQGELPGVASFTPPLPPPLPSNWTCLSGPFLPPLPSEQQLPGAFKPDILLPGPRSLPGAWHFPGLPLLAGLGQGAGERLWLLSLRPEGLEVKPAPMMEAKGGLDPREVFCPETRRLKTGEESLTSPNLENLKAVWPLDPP
How it was run: as §1

ETS2 = target: T3, ETS2 (Homo sapiens, UniProt P15036 1-469)
T3 sequence: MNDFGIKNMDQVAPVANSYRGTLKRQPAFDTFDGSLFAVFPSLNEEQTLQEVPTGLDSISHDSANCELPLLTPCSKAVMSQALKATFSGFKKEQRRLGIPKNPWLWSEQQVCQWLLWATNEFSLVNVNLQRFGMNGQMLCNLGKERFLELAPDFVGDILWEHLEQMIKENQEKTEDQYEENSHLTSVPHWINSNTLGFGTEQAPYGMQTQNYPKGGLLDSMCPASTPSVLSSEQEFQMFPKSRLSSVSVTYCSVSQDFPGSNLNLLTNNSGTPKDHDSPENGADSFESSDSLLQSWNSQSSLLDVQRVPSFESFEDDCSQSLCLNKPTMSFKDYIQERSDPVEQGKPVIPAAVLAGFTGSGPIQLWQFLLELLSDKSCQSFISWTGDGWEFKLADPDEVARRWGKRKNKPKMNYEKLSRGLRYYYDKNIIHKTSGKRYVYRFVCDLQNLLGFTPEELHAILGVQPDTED
How it was run: as §1

SPDEF = target: T4, SPDEF (Homo sapiens, UniProt O95238 1-335)
T4 sequence: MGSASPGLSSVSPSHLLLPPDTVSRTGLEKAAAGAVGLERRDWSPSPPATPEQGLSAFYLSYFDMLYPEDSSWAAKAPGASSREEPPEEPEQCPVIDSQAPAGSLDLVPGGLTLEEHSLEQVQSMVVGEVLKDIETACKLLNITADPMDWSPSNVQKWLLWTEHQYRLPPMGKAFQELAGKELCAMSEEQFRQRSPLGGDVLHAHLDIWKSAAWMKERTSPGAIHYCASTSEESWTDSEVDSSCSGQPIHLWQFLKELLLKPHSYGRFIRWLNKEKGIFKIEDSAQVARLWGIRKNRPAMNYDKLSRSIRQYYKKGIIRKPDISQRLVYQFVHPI
How it was run: as §1

ETV7 = target: T5, ETV7 (Homo sapiens, UniProt Q9Y603 1-341)
T5 sequence: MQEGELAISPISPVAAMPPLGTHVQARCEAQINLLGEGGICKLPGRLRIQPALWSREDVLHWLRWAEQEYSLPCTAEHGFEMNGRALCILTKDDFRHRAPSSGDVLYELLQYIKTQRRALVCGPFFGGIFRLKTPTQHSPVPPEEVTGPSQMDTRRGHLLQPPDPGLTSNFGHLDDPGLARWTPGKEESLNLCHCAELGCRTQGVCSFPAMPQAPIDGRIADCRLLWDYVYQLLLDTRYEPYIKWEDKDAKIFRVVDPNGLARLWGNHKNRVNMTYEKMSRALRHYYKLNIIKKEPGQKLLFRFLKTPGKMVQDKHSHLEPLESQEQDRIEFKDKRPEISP
How it was run: as §1

ELF5 = target: T6, ELF5 (Homo sapiens, UniProt Q9UKW6-2 1-255)
T6 sequence: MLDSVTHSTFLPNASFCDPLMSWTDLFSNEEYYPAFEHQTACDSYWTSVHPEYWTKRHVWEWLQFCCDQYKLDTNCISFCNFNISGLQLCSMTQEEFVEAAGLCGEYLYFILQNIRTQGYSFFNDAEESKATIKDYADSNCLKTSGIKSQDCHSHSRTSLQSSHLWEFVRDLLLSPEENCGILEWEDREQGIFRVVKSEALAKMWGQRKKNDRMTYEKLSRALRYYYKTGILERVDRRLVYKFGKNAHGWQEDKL
How it was run: as §1

ETV3 = target: T7, ETV3 (Homo sapiens, UniProt P41162-2 1-143)
T7 sequence: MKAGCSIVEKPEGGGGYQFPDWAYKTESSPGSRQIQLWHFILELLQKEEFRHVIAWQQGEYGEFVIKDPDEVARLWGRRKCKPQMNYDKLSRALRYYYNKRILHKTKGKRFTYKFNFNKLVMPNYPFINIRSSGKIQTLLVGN
How it was run: as §1

ETV6 = ETV6 (Homo sapiens, UniProt P41212 1-452)
How it was run: as §1

Chain of ETV6 (P41212 whole entry): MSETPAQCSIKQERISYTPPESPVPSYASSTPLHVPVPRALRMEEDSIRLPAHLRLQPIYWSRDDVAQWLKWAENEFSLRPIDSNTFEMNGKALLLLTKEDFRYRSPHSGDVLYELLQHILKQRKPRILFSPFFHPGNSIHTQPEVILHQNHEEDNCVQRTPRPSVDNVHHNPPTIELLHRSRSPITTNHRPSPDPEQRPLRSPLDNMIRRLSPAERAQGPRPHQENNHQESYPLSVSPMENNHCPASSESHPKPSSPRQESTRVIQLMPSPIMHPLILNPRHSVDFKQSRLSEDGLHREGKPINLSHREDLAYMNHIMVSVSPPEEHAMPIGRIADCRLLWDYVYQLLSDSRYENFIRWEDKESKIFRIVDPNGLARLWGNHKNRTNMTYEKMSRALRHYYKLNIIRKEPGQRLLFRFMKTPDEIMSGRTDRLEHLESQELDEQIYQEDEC

Sequence	binding signal (ERF)	binding signal (ETV3L)	binding signal (ETS2)	binding signal (SPDEF)	binding signal (ETV7)	binding signal (ELF5)	binding signal (ETV3)	binding signal (ETV6)
CGATGG	1.18 fold enrichment (6-mer frequency, TF over GST control)	1.34 fold enrichment (6-mer frequency, TF over GST control)	1.33 fold enrichment (6-mer frequency, TF over GST control)	1.29 fold enrichment (6-mer frequency, TF over GST control)	1.39 fold enrichment (6-mer frequency, TF over GST control)	1.18 fold enrichment (6-mer frequency, TF over GST control)	1.24 fold enrichment (6-mer frequency, TF over GST control)	1.33 fold enrichment (6-mer frequency, TF over GST control)
CTTGCG	1.41 fold enrichment (6-mer frequency, TF over GST control)	1.39 fold enrichment (6-mer frequency, TF over GST control)	1.28 fold enrichment (6-mer frequency, TF over GST control)	1.25 fold enrichment (6-mer frequency, TF over GST control)	1.3 fold enrichment (6-mer frequency, TF over GST control)	1.28 fold enrichment (6-mer frequency, TF over GST control)	1.42 fold enrichment (6-mer frequency, TF over GST control)	1.37 fold enrichment (6-mer frequency, TF over GST control)
AACCCC	1.03 fold enrichment (6-mer frequency, TF over GST control)	1.18 fold enrichment (6-mer frequency, TF over GST control)	1.21 fold enrichment (6-mer frequency, TF over GST control)	1.14 fold enrichment (6-mer frequency, TF over GST control)	1.11 fold enrichment (6-mer frequency, TF over GST control)	1.13 fold enrichment (6-mer frequency, TF over GST control)	1.07 fold enrichment (6-mer frequency, TF over GST control)	1.18 fold enrichment (6-mer frequency, TF over GST control)
TTATAC	1.55 fold enrichment (6-mer frequency, TF over GST control)	1.39 fold enrichment (6-mer frequency, TF over GST control)	1.42 fold enrichment (6-mer frequency, TF over GST control)	1.38 fold enrichment (6-mer frequency, TF over GST control)	1.53 fold enrichment (6-mer frequency, TF over GST control)	1.39 fold enrichment (6-mer frequency, TF over GST control)	1.37 fold enrichment (6-mer frequency, TF over GST control)	1.42 fold enrichment (6-mer frequency, TF over GST control)
TTCATG	1.22 fold enrichment (6-mer frequency, TF over GST control)	1.33 fold enrichment (6-mer frequency, TF over GST control)	1.33 fold enrichment (6-mer frequency, TF over GST control)	1.27 fold enrichment (6-mer frequency, TF over GST control)	1.35 fold enrichment (6-mer frequency, TF over GST control)	1.28 fold enrichment (6-mer frequency, TF over GST control)	1.4 fold enrichment (6-mer frequency, TF over GST control)	1.26 fold enrichment (6-mer frequency, TF over GST control)
CCGTTT	1.33 fold enrichment (6-mer frequency, TF over GST control)	1.45 fold enrichment (6-mer frequency, TF over GST control)	1.4 fold enrichment (6-mer frequency, TF over GST control)	1.57 fold enrichment (6-mer frequency, TF over GST control)	1.49 fold enrichment (6-mer frequency, TF over GST control)	1.51 fold enrichment (6-mer frequency, TF over GST control)	1.52 fold enrichment (6-mer frequency, TF over GST control)	1.53 fold enrichment (6-mer frequency, TF over GST control)
ACTTCT	1.35 fold enrichment (6-mer frequency, TF over GST control)	1.65 fold enrichment (6-mer frequency, TF over GST control)	1.4 fold enrichment (6-mer frequency, TF over GST control)	1.21 fold enrichment (6-mer frequency, TF over GST control)	1.5 fold enrichment (6-mer frequency, TF over GST control)	1.58 fold enrichment (6-mer frequency, TF over GST control)	1.36 fold enrichment (6-mer frequency, TF over GST control)	1.58 fold enrichment (6-mer frequency, TF over GST control)
CTTATA	1.29 fold enrichment (6-mer frequency, TF over GST control)	1.35 fold enrichment (6-mer frequency, TF over GST control)	1.41 fold enrichment (6-mer frequency, TF over GST control)	1.51 fold enrichment (6-mer frequency, TF over GST control)	1.39 fold enrichment (6-mer frequency, TF over GST control)	1.48 fold enrichment (6-mer frequency, TF over GST control)	1.28 fold enrichment (6-mer frequency, TF over GST control)	1.33 fold enrichment (6-mer frequency, TF over GST control)
CTGCGC	1.34 fold enrichment (6-mer frequency, TF over GST control)	1.33 fold enrichment (6-mer frequency, TF over GST control)	1.46 fold enrichment (6-mer frequency, TF over GST control)	1.12 fold enrichment (6-mer frequency, TF over GST control)	1.23 fold enrichment (6-mer frequency, TF over GST control)	1.26 fold enrichment (6-mer frequency, TF over GST control)	1.32 fold enrichment (6-mer frequency, TF over GST control)	1.27 fold enrichment (6-mer frequency, TF over GST control)
